PubChem BioAssay (NCI)
Compounds without any hit were thinned out: in the full panel of roughly 83,000, 20% have a hit.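 For each line, cells grew in 96-well plates with the test compound present at a single concentration for 48 hours.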 A number with no mark means an inactive call. Activity calls are given as the source filed them. Rule for the calls: active = growth percent below 10; inactive = the rest.

Columns and labels:
Assay in all cases: NCI-60 one-dose screen, 48 h (100 = growth as untreated, 0 = no growth, -100 = all killed)
Conditions in all cases: 10 µM
[1] = test system: 786-0 renal
[2] = test system: SN12C renal
[3] = test system: TK-10 renal
[4] = test system: ACHN renal
[5] = test system: CAKI-1 renal
[6] = test system: A498 renal
[7] = test system: RPMI-8226 leukemia
[8] = test system: OVCAR-8 ovarian
[9] = test system: OVCAR-5 ovarian
[10] = test system: OVCAR-4 ovarian
[11] = test system: SK-OV-3 ovarian
[12] = test system: OVCAR-3 ovarian
[13] = test system: NCI/ADR-RES ovarian
[14] = test system: T-47D breast
[15] = test system: BT-549 breast
[16] = test system: MDA-MB-435 melanoma
[17] = test system: MCF7 breast
[18] = test system: HCT-116 colon
[19] = test system: HCC-2998 colon
[20] = test system: KM12 colon

SMILES	growth [1]	growth [2]	growth [3]	growth [4]	growth [5]	growth [6]	growth [7]	growth [8]	growth [9]	growth [10]	growth [11]	growth [12]	growth [13]	growth [14]	growth [15]	growth [16]	growth [17]	growth [18]	growth [19]	growth [20]
COc1cc(OC)c(/C=C/C(=O)c2nc3ccccc3n2Cc2ccc(F)cc2)c(OC)c1	85%	77.3%	109%	75.2%	56.2%	130%	78.4%	79.7%	112%	56.7%	88.2%	98.4%	78.2%	61.8%	77.8%	83.5%	56.1%	74.8%	105%	91.4%
CCC[Se]C(=O)c1ccc(C(=O)[Se]CCC)s1	2.15% (active)	-75% (active)	-79.8% (active)	-63.3% (active)	-78.1% (active)	-64.9% (active)	-5.8% (active)	-51.1% (active)	-35.6% (active)	55.6%	-31.1% (active)	-47.6% (active)	-53.9% (active)	30%	-86.4% (active)	-61% (active)	-34.6% (active)	-56% (active)	-8.78% (active)	5.4% (active)
O=C(/C=C/c1ccco1)c1nc2ccccc2n1Cc1ccc(Br)cc1	23%	43.4%	77.1%	48.7%	47.5%	105%	-5.78% (active)	46.7%	57%	46.5%	103%	22%	25.7%	4.25% (active)	6.02% (active)	15.2%	2.72% (active)	8.16% (active)	12.7%	20.7%
CC(=C\C(=O)Oc1ccc2c3c1OC1C(O)CCC4(O)C(C2)N(CC2CCC2)CCC314)/C=C1\CCCc2ccccc21 (stereo not given)	45.1%	60.9%	65.2%	84.9%	41.7%	125%	30.1%	76.9%	72.1%	55.6%	80.9%	77.2%	63.8%	24.4%	58.7%	61.8%	35.3%	28.6%	31.2%	40.5%
COc1ccc(/C=C/C(=O)c2nc3ccccc3n2Cc2ccc(Br)cc2)cc1	64.7%	90.4%	110%	77.5%	68%	122%	22.5%	77.5%	89.6%	66.1%	91.7%	60%	61.5%	31.1%	70.3%	61.1%	9.99% (active)	32%	54.2%	61.5%
CC12OOC(C)(OO1)C2CCC(=O)NCCNc1ccnc2cc(Cl)ccc12 (stereo not given)	107%	99.4%	121%	97%	78.2%	106%	78.8%	97.6%	102%	96.8%	91.2%	97.3%	98.3%	80.8%	106%	97.7%	82.3%	100%	99.7%	101%
CC(=O)Oc1ccccc1C(=O)NC([Se])=NC1CCCCC1	-11.9% (active)	-42.7% (active)	-52.9% (active)	20.2%	-75.4% (active)	16.3%	27.9%	-56.4% (active)	-30.3% (active)	-13.3% (active)	-41.7% (active)	-68.1% (active)	-16.4% (active)	-9.49% (active)	33.8%	8.85% (active)	1.18% (active)	21%	28.1%	5.47% (active)
O=C(/C=C/c1cccc(Br)c1)c1nc2ccccc2n1Cc1ccc(Br)cc1	-79% (active)	-10.1% (active)	10.4%	-30.5% (active)	16.6%	81.5%	-34.8% (active)	-8.23% (active)	-50.4% (active)	35.3%	65.4%	-51.5% (active)	-48.8% (active)	-0.946% (active)	-44.7% (active)	-31.2% (active)	-32.8% (active)	-96% (active)	-94.7% (active)	6.51% (active)
